# According to ChEMBL document CHEMBL3433997, “St. Jude Leishmania screening dataset” (2016):
# Tests used:
# Format in all cases: functional
# [1] = biological target: Solute carrier family 2, facilitated glucose transporter member 1 (Homo sapiens) (UniProt P11166); test: ST_JUDE_LEISH: Cytotoxicity at 2uM final concentration against transgenic Leishmania Mexicana promastigotes LmGLUT1 that are glucose transport deficient and complemented with the human glucose transporter GLUT1. Activity is measured by DNA content using SYBR green in vitro
# Sequence of Solute carrier family 2, facilitated glucose transporter member 1 (Homo sapiens) (P11166 whole entry): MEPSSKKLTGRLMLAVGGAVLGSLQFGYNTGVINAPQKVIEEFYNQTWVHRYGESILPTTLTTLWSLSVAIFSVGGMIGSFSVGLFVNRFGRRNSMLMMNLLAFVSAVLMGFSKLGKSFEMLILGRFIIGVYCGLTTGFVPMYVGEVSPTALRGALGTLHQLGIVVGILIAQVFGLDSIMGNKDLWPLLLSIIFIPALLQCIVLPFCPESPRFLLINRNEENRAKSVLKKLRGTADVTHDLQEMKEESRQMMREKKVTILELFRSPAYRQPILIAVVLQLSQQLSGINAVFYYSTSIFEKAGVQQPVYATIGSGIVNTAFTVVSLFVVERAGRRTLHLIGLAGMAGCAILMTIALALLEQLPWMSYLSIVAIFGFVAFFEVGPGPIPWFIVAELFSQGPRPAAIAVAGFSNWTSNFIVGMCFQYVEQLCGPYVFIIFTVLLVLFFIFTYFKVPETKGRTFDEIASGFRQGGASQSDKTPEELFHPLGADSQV
# [2] = biological target: Hexose transporter 1 (Plasmodium falciparum) (UniProt O97467); test: ST_JUDE_LEISH: Cytotoxicity at 2uM final concentration against transgenic Leishmania Mexicana promastigotes LmPfHT that are glucose transport deficient and complemented with the Plasmodium falciparum hexose transporter. Activity is measured by DNA content using SYBR green in vitro
# [3] = biological target: Glucose transporter (Leishmania mexicana) (UniProt O61059); test: ST_JUDE_LEISH: Cytotoxicity at 2uM final concentration against transgenic Leishmania Mexicana promastigotes LmGT2 that are glucose transport deficient and complemented with the L. Mexicana glucose transporter 2. Activity is measured by DNA content using SYBR green in vitro
SMILES,inhibition [1] [%],inhibition [2] [%],inhibition [3] [%]
Cc1ccc2nc3c(cc(C(=O)NCc4ccccc4)c(=N)n3CCCn3ccnc3)c(=O)n2c1,10.5,12.5,12.2
Ic1cc(Nc2ncnc3ccsc23)ccc1OCc1ccccc1,0.8,0.85,0.81
COc1ccccc1CNC(=O)C(=O)Nc1c(-c2ccccc2)[nH]c2ccccc12,-3.25,-4.12,-1.57
O=c1cc(NCCCNC(c2ccccc2)c2ccc(Cl)c(Cl)c2)[nH]c2ccccc12 (stereo unspecified),-1.95,-1.47,-1.3
CCOC(=O)c1c(C)n(-c2ccccc2)c2ccc(OC(=O)COc3ccc(Cl)cc3Cl)cc12,7.5,6.74,6.97
O=C(NCc1cccc(C(F)(F)F)c1)C1CCCN(C(=O)c2ccc(O)c(-c3ccc(Cl)c(Cl)c3)c2)C1 (stereo unspecified),3.46,2.95,3.95
CN(C)Cc1ccc(-c2ccc3c(Nc4ccc(Oc5ccccc5)cc4)ccnc3c2)o1,0.83,0.83,2.26
Cn1cnc(CCNC(=O)c2cccc(-c3csc(-c4nc5ccccc5[nH]4)c3)c2)c1,-1.62,-0.39,-0.89
O=C(Nc1ccc(F)cc1)NC1CCN(c2ccnc3ccccc23)C1 (stereo unspecified),3.76,3.71,3.79
Cc1sc2ccc(Cl)cc2c1S(=O)(=O)Nc1ccc2nccc(N3CC(C)NC(C)C3)c2c1 (stereo unspecified),3.66,4.16,6.32
O=c1cc(NCCCNCc2ccc(C(F)(F)F)c(F)c2)[nH]c2ccccc12,0.24,0.58,-0.68
Cc1cccc2nc(-c3ccc(-c4ccc(CN5CCN(CCN6CCOCC6)CC5)cc4)cc3)[nH]c12,6.69,8.97,-1.08
N#Cc1ccc(-c2ccc(C(=O)Nc3ccc4c(c3)CCN(C3CCC3)CC4)nc2)cn1,7.75,7.17,5.21
COc1cc2c(cc1S(=O)(=O)c1ccc(NC(=O)c3cccc(C(F)(F)F)c3)cc1)CCN(C)CC2,1.16,0.62,1.88
O=C(/C=C/c1ccc(Cl)c(Cl)c1)NCCCCCN1CCC(NC(=O)Nc2ccc(F)c(Cl)c2)CC1,3.93,4.82,6.8
Cc1cc(N[C@@H](C)C(=O)Nc2ccccc2)nc(NCCc2ccc(F)cc2)n1,2.77,4.77,1.18
C[C@H](Cc1ccc(OCCCCCCOc2ccc(C[C@@H](C)NC(=O)[C@H](O)c3cccc(Cl)c3)cc2)cc1)NC[C@H](O)c1cccc(Cl)c1,7.21,5.41,4.7
